Shown are actives, neighbours in structure and some others; about 3.1% of the full set was active somewhere.
TRb SRC2 PPI: qHTS for Inhibitors of the Interaction of Thyroid Hormone Receptor and Steroid Receptor Coregulator 2; Thyroid hormone receptor beta (Homo sapiens), P10828; TRbeta-SRC2 peptide binding, fluorescence polarization; receptor liganded with 1 µM T3; Potency, µM (top dose mostly 106 µM), inactives show at the top dose activity change, negative = inhibition, most hits filed as inhibitors; 0.065% of 280,000 active;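 further: plate controls were bound peptide for no effect and peptide without receptor for full effect; nearly all actives have a fitted effect of over 50% in size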
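A fluorescence polarization screen tested compounds at multiple concentrations against complex formation between 0.6 uM TRb ligand-binding domain and 20 nM Texas Red SRC2 peptide, with 1 uM T3 present; readout after 5 hr.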
Tau fibril ThT: qHTS for Inhibitors of Tau Fibril Formation, Thioflavin T Binding | recombinant tau K18 P301L, heparin-induced fibrillization, ThT fluorescence | Potency, µM (highest dose often 57.4 µM), for the others: at the highest dose activity, negative = inhibition, most hits filed as inhibitors | 2.1% of 270,000 active; further: nearly all actives have a fitted effect of over 55% in size
Target sequence (P10636 561-689 P618L limits assumed): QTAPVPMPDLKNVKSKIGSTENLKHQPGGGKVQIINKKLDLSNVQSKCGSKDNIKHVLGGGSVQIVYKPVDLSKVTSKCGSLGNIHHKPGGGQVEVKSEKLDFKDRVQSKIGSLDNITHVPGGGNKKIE
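Fibril formation assay: tau K18 P301L at 15 uM with trace Alexa 594 label, heparin inducer 20 uM, pH 7 sodium acetate buffer, 37 C for 6 hr; endpoint ThT signal.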
Tau FP inhib: qHTS for Inhibitors of Tau Fibril Formation, Fluorescence Polarization; AID 1468, 2008; 0.39% of 280,000 active; Microtubule-associated protein tau (Homo sapiens), P10636; K18 P301L tau heparin fibrillization, Alexa594 FP, 6 h; Potency, µM (series often up to 57.7 µM), inactives show at the top dose activity, negative = inhibition, most hits filed as inhibitors; further: nearly all actives have a fitted effect of over 55% in size
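FP of Alexa 594-tau after heparin (20 uM) induction. Substrate: human K18 P301L, 15 uM unlabeled, 0.24 uM labeled. Buffer 100 mM sodium acetate pH 7. 6 hr, 37 C.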
GoLoco inh red: qHTS Assay for Inhibitors of RGS12 GoLoco Motif Activity (Red Fluorophore) | Gai1:RGS12 GoLoco peptide FP, rhodamine, 10 min | Potency, µM (titrated, usually from 61.6 µM), inactives show at the highest dose activity, negative = inhibition, actives largely listed as inhibitors | 0.44% of 230,000 active; active means well fitted inhibition curve with a large enough effect, not every such curve was filed as active; inactive means no such curve, though single readings can be large or run the other way; further: nearly all actives have a fitted effect of over 30% in size
Target sequence (P63096 whole entry, looked up): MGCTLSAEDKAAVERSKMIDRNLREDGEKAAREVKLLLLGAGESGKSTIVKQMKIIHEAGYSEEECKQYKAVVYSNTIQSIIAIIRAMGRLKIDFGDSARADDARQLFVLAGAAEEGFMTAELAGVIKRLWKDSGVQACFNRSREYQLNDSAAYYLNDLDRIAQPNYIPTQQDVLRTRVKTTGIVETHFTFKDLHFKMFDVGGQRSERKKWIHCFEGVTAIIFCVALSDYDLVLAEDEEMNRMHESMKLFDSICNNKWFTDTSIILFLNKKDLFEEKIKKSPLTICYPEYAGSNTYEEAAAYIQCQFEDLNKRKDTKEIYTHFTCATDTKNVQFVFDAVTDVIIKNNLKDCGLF
TR SRC2 fluor cs: Total Fluorescence Counterscreen for Inhibitors of the Interaction of Thyroid Hormone Receptor and Steroid Receptor Coregulator 2. TRb/SRC2 Texas Red total fluorescence interference. Potency, µM (top dose mostly 106 µM), for the others: at the highest dose fluorescence change, negative = quenching. 0.29% of 280,000 active. AID 1479, 2009; active means well fitted curve in either direction with a large enough effect; inconclusive means small, poorly fitted or top-dose-only effect
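Human TRb ligand-binding domain at 0.6 uM with 20 nM Texas Red SRC2 peptide in Tris buffer containing 1 uM T3 and 5% DMSO, incubated with compound 5 h at ambient temperature. Total fluorescence (555/632 nm) calculated as parallel + 2 × perpendicular.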
Tau fluor cs: Counterscreen qHTS for Inhibitors of Tau Fibril Formation, Fluorescence Polarization. tau K18 P301L Alexa594 fluorescence, heparin fibrillization. Potency, µM (titrated, usually from 57.7 µM), inactives show at the highest dose activity change, negative = decrease. 0.93% of 280,000 active. AID 1463, 2008; further: nearly all actives have a fitted effect of over 55% in size
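Human tau K18 P301L (15 uM unlabeled, 0.24 uM Alexa 594-labeled) in 100 mM sodium acetate pH 7 with 20 uM heparin, 6 hr at 37 C. ThT 30 uM added, 1 hr ambient; Alexa 594 FP and total fluorescence read at 555/632 nm.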
Starred values were filed as active, the others as inactive; ? = inconclusive; . = no result shown; [ ] = remark or other dose. Unless noted, the call rests on the fitted dose curve; in most records, active means well fitted curve in the direction sought with a large enough effect; inconclusive means small, poorly fitted or top-dose-only effect, or another doubt; inactive means no such curve, though single readings can be large; an effect the other way counts as inactive or inconclusive. Unless noted, on the % scale 0 is the no-effect control and ±100 the full control effect; potency means the concentration at half of the fitted maximal effect.

SMILES	TRb SRC2 PPI	Tau fibril ThT	Tau FP inhib	GoLoco inh red	TR SRC2 fluor cs	Tau fluor cs
CCn1c(C)c(/C=N/Nc2nc3ccccc3s2)c2ccccc21	0%	7.1µM*	1%	-5%	-1%	7.1µM*[quencher]
COc1ccc(OC)c(NC(=O)c2cc3c(Cl)nc4ccccc4c3s2)c1	-1%	-6%	9%	6%	-3%	-19%
Cc1cccc(C)c1OCC(O)CN(Cc1ccccc1O)C1CCCCC1 (stereo not drawn)	2%	-6%	3%	4%	-1%	-11%
NC(CO)C12CC3CC(CC(C3)C1)C2 (stereo not drawn)	3%	5%	-9%	-2%	-2%	-2%
COc1ccccc1C(=O)Nc1nnc(SCc2cc(=O)c3ccccc3[nH]2)s1	-4%	-2%	4%	.	-3%	-7%
COc1ccccc1N=Cc1c(C)[nH]n(-c2ccc(C)cc2C)c1=O	4%	-17%	-3%[2.34 µM]	-14%	3%	7%[2.34 µM]
Cc1nc(S/C(=C/c2ccc(-c3cc(Cl)ccc3C)o2)C(=O)O)n[nH]1	3%	11µM*	-17%	2%	1%	-29%
COC(=O)c1ccc(/C=C(\C#N)c2nc3ccccc3s2)cc1	-2%	7.9µM*	-4%	42%	-1%	?
Cc1ccccc1NC(=O)c1cccc2nc3ccccc3nc12	-9%	8.9µM*	?	60%	-8%	?
CSc1nc2ccc(NS(=O)(=O)c3ccc([N+](=O)[O-])cc3)cc2s1	-2%	?	-1%	6%	-2%	?
CC1CCC/C(=C\Nc2ccc(O)cc2)C1=O (stereo not drawn)	28µM*	18µM*	?	28µM*	13%	?
Cc1cccc(OCCCC(=O)Nc2ccc(N(C)C)cc2)c1	-6%	13µM*	16%	-19%	-1%	-23%
COc1cc(Nc2nc(SCc3ccccc3Cl)nc3ccccc23)cc(OC)c1	3%	?	11µM*	.	-23%	?
CN(CC(=O)NCc1ccc(Cl)cc1)S(=O)(=O)c1ccc2[nH]c3c(c2c1)CCCC3	2%	7%	14%	.	2%	?
CC1=C(C(=O)Nc2ccc(C)cc2Cl)C2(CCCCCC2)OC1=O	9%	-7%	6%	.	11%	-8%
COc1ccc(/C=C/C(=O)Nc2ccc(N3CCOCC3)cc2)cc1	-1%	4µM*	4%	16%	-1%	?
COc1ccc2c(CNC3CCCC3)c(C(=O)O)n(Cc3ccccc3C)c2c1	2%	-3%	4%	.	-2%	-7%
Cn1c(-n2cccc2)c(-c2c(-c3ccccc3)[nH]c3c2c(=O)n(C)c(=O)n3C)c(=O)n(C)c1=O	-11%	-11%	-3%	.	25119µM*[quencher]	-12%
CC(Sc1nnc(-c2cccnc2)n1-c1ccccc1)C(=O)NCc1ccc2c(c1)OCO2 (stereo not drawn)	-6%	0%	5%	2%	2%	6%
CCOC(=O)c1c(OCC)[nH]c2c1cc(O)c1ccccc12	4%	14µM*	11%	-16%	-7%	?
COc1ccc(-c2nc(SCC(=O)Nc3nccs3)c(-c3ccc(Cl)cc3)[nH]2)cc1	5%	3%	5%	2%	-2%	0%
CCn1c(C)cc(C=C2C(=O)c3ccccc3C2=O)c1C	2%	14µM*	7%	12%	-6%	-25%
CCN1CCN(C(=S)c2ccc(O)cc2)CC1	7%	-16%	-4%	-6%	-1%	6%
CN1CCS/C1=C/C=C1\SC(=S)N(CC(=O)O)C1=O	1%	16µM*	-6%	181%	0%	-20%
Cc1ccccc1NC(=O)Cn1c(C)nc2ccc(NC(=O)C3CC3)cc2c1=O	11%	-14%	-2%	-6%	2%	-12%
SMILES	TRb SRC2 PPI	Tau fibril ThT	Tau FP inhib	GoLoco inh red	TR SRC2 fluor cs	Tau fluor cs
Cc1cc(O)c(C(C[N+](=O)[O-])c2ccc(Cl)cc2Cl)c(=O)o1 (stereo not drawn)	7%	28µM*	?	26%	0%	-22%
CN(CCCCCC(=O)/C=N/O)Cc1ccccc1	5%	-1%	-2%	5%	-5%	-3%
COc1ccc(NC(=O)CCSc2ccc(F)cc2)cc1	3%	-15%	5%	4%	4%	-20%
CC1=[N+](C)c2ccc3ccccc3c2C1(C)C	32µM*	14µM*	1%	165%	4.5µM*[fluorescent]	?
CCCn1c(O)c(N=Nc2ccc3ccccc3n2)c2ccccc21	-12%[53 µM]	13µM*	0%	24%	0%[53 µM]	-6%
O=C(Nc1cc(C(=O)Nc2ccc(S(=O)(=O)O)cc2S(=O)(=O)O)cc(C(=O)Nc2ccc(S(=O)(=O)O)cc2S(=O)(=O)O)c1)Nc1cc(C(=O)Nc2ccc(S(=O)(=O)O)cc2S(=O)(=O)O)cc(C(=O)Nc2ccc(S(=O)(=O)O)cc2S(=O)(=O)O)c1	-6%	?	14µM*	117%	-3%	-6%
Fc1ccc(-c2noc3ncnc(N4CCCCC4)c23)cc1	-24%	-5%	-7%	.	89µM*[quencher]	-13%
CC1(C)CC(=O)C(CC2CCCCC2=O)C(=O)C1 (stereo not drawn)	1%	8%	1%	-1%	1%	10%
CCNc1nc(N)c(C(=O)c2ccc(Cl)s2)s1	0%	13µM*	8%	-7%	-8%	?
O=C(Nc1ccc(Cl)cn1)c1cc2ccccc2o1	-12%	-8%	1%	4%	-2%	-6%
O=C(NCCCCNC(=O)c1ccccn1)c1ccccn1	5%	-13%	-8%	-4%	2%	-12%
COc1ccc(C(=O)N2CCN(CCc3ccccn3)CC2)cc1	5%	-2%	-2%	.	9%	1%
CCCN(CCC)C(=O)c1ccc2c(c1)N(Cc1ccccc1)C(=O)CS2=O (stereo not drawn)	5%	-1%	2%	2%	0%	-5%
CCc1sc(NC(=O)CCC(=O)O)nc1-c1cc2ccccc2oc1=O	0%	-5%	7%	-1%	2%	-6%
O=C(C(NS(=O)(=O)c1cccs1)c1ccccc1)N1CCN(c2ccccc2)CC1 (stereo not drawn)	10%	?	1%	20%	0%	-17%

Screens from PubChem BioAssay.
